In PubChem BioAssay:
Active and inactive are the calls of the source.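 Rule for the calls, unless noted: active = visually confirmed hit in the image check and inhibition above 20%; inconclusive = visually confirmed hit but inhibition not above 20%; inactive = no visual hit in the image check.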

Legend:
[1] = inhibitors of TNFa-induced NFkB p65 translocation, primary screen, imaging, HUVEC, MLSMR starter and 10KST1 sets (AID 438;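 active = inhibition above 20% together with a positive visual image hit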;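 note: compound added about 3h40 before a 20 min TNFalpha stimulation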;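 for inhibition: signal is the nuclear over cytoplasmic p65 intensity ratio per well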); settings: HUVEC TNFa-induced p65 nuclear translocation; cell count: measured here: nuclei count (cytotoxicity indicator), at 2.08 µM; inhibition: at 2 µM, stronger effect = higher value, 0% TNFa-plus-vehicle, 100% no-TNFa wells
[2] = reduction of polyQ htt aggregates in cells – imaging, exon1htt(103Q)mCFP cells, high-content imaging, primary screen (AID 483;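 active = visual image review flags a hit and inhibition of aggregation exceeds 20%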;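 note: compound exposure lasted 3 days before fixation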;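 for nuclei count: percent of the per-plate median nuclei count of sample wells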); settings: exon1htt(103Q)mCFP cell line, aggregate imaging, at 2 µM; inhibition of aggregation: stronger effect = higher value; nuclei count: measured here: cell count, toxicity
[3] = endothelial E-selectin expression blockers – imaging, HUVEC, immunofluorescence, MLSMR starter and 10KST1 sets, primary screen (AID 487); settings: HUVEC TNFalpha-induced E-selectin immunofluorescence imaging, at 2 µM; inhibition: stronger effect = higher value; nuclei count: measured here: cell number, toxicity;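 for inhibition: signal is fraction of cell area covered by stained E-selectin grains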;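 for nuclei count: 100% = median nuclei count of all wells on the same plate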
[4] = biological target: Voltage-gated potassium channel subunit beta-2 (Rattus norvegicus) (UniProt P62483); assay: inhibitors of rat Kvbeta2 reductase activity – biochemical, NADPH fluorescence, primary screen (AID 622;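 active = fluorescence slope higher than the sample average by over 3 SD, cut at about -0.22 in these data, passing the limit was not always enough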;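 note: slope of raw intensity against log time taken from 70 to 1610 s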); settings: recombinant KvBeta, 4-cyanobenzaldehyde reduction, at 10 µM, stronger effect = higher value
[5] = biological target: Voltage-gated potassium channel subunit beta-2 (Rattus norvegicus) (UniProt P62483); assay: enhancers of rat Kvbeta2 NADPH turnover – biochemical, NADPH fluorescence, primary screen (AID 623;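 active = NADPH fluorescence slope more negative than the mean of all samples by about 3 SD, 99.7% confidence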;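 note: fluorescence intensity change per second fitted from 20 to 320 s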); settings: Recombinant KvBeta, NADPH fluorescence decrease slope, 10 min; at 10 µM; stronger effect = lower value
[6] = biological target: Alpha-2C adrenergic receptor (Homo sapiens) (UniProt P18825); assay: compounds altering alpha2C-coupled GIRK flux – cell-based, HEK293 alpha2C/GIRK1/2, thallium flux, primary screen (AID 624;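 active = fluorescence slope after compound addition differing from the mean of all screened samples at 99.7% confidence, in either direction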;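 note: slope of fluorescence ratio to pre-addition baseline per second over 15 to 24 s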); settings: thallium flux BTC fluorescence, at 10 µM, actives lie on both sides
[7] = blockers of RIG-like receptor reporter activation – cell-based, Sendai virus stimulus, luciferase, 10K MLSCN set, TLR/RLR signaling modifier project, primary screen (AID 602276;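 active = inhibition at or above 50% at 10 µM; inactive = inhibition below 50%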;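 note: firefly luciferase from ISG56 promoter only with Renilla not read in this screen; 0% = Sendai virus plus DMSO and 100% = medium plus DMSO without virus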); settings: HEK293 RL24 IRF3 luciferase reporter, at 10 µM, stronger effect = higher value
[8] = TLR3 IRF3 reporter activation blockers – cell-based, poly I:C stimulus, luciferase, 10K MLSCN set, primary screen (AID 602277;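 active = inhibition of the reporter signal at or above 50%; inactive = inhibition below 50%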); settings: HEK293-TLR3 RL24 IRF3 luciferase reporter, at 10 µM, stronger effect = higher value

Sequence of Alpha-2C adrenergic receptor (Homo sapiens) (P18825 whole entry, looked up): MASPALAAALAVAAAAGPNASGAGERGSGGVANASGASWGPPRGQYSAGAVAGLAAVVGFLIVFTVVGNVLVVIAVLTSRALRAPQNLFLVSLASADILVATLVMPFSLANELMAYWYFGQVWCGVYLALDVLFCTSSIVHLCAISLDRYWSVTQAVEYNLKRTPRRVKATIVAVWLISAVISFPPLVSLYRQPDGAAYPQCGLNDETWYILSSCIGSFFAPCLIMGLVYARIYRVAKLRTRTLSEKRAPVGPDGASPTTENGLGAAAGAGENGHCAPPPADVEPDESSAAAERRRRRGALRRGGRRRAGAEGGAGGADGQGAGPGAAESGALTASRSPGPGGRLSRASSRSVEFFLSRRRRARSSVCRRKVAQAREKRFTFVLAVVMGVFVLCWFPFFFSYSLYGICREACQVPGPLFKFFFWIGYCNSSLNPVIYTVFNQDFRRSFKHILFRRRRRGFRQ
Sequence of Voltage-gated potassium channel subunit beta-2 (Rattus norvegicus) (P62483 whole entry, looked up): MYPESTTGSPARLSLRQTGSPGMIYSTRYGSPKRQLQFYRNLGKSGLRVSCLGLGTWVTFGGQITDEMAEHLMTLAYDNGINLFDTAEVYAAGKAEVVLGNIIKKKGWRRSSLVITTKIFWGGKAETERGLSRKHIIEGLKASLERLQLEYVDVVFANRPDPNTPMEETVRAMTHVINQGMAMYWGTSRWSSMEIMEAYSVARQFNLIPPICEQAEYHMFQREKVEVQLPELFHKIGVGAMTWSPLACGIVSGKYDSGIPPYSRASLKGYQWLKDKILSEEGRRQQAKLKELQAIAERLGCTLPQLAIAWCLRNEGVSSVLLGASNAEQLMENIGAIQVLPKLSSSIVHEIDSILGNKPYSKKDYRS

SMILES | cell count [1] | inhibition [1] | inhibition of aggregation [2] | nuclei count [2] | inhibition [3] | nuclei count [3] | fluorescence slope [4] | NADPH fluorescence slope [5] | slope [6] | inhibition [7] | inhibition [8]
CCC(C)NC(=O)C1c2cc(OC)c(OC)cc2C(=O)N(C)C1c1ccc(OC)cc1 (stereo not drawn) | 455 | -0.3% (inactive) | 7.3% (inactive) | 100% | 43.7% (inactive) | 52.6% | -0.539 (inactive) | -8.1e-06 (inactive) | 0.00537 (inactive) | -0.973% (inactive) | 2.51% (inactive)
O=C1c2ccccc2C(=O)N1CNc1ccccc1 | 425 | -2.7% (inactive) | -3.7% (inactive) | 112% | -144% (inactive) | 118% | -0.603 (inactive) | -1.7e-05 (inactive) | 0.00312 (inactive) | 7.68% (inactive) | -8.22% (inactive)
O=C(Nc1ncc(Br)s1)C1CCCN1S(=O)(=O)c1cccc2cccnc12 (stereo not drawn) | 674 | 0.6% (inactive) | 39.7% (inactive) | 88.6% | -12.1% (inactive) | 105% | -0.583 (inactive) | -2.2e-05 (inactive) | 0.00689 (inactive) | 4.87% (inactive) | 36.5% (inactive)
CCCN1CCN(C(=O)Cn2c(=O)oc3cc(S(=O)(=O)NCc4ccccc4)ccc32)CC1 | 809 | 1.6% (inactive) | -16.6% (inactive) | 117% | -19.9% (inactive) | 114% | -0.51 (inactive) | -2.7e-05 (inactive) | 0.00639 (inactive) | 8.82% (inactive) | 23.8% (inactive)
COC(=O)c1cc(=O)nc2sc(-c3cccs3)nn12 | 349 | 5.5% (inactive) | 4.7% (inactive) | 100% | -73.7% (inactive) | 105% | -0.463 (inactive) | -2.2e-05 (inactive) | 0.006 (inactive) | 12.6% (inactive) | 29.9% (inactive)
CCNc1ccc(C(=O)OCC)cc1NC(=O)c1cc(S(=O)(=O)N2CCOCC2)ccc1C | 772 | 7.3% (inactive) | 31.2% (inactive) | 93.3% | -81.9% (inactive) | 114% | -0.551 (inactive) | 4.9e-05 (inactive) | 0.00574 (inactive) | -4.65% (inactive) | -25.5% (inactive)
NC(=O)c1ccccc1NC(=O)CN1CCOCC1 | 658 | -24.7% (inactive) | -45.9% (inactive) | 124% | -46.9% (inactive) | 105% | -0.492 (inactive) | -3.8e-05 (inactive) | 0.00501 (inactive) | 21.2% (inactive) | 20.7% (inactive)
Cc1ccc(-n2c(=O)c(C#N)cc3c(=O)n4ccccc4nc32)cc1 | 338 | 3.6% (inactive) | -21.9% (inactive) | 99.9% | -31% (inactive) | 102% | -0.232 (inactive) | 9.6e-06 (inactive) | 0.00607 (inactive) | 5.28% (inactive) | 26.9% (inactive)
CC1CCCN(S(=O)(=O)c2coc(C(N)=O)c2)C1 (stereo not drawn) | 697 | -0.6% (inactive) | -15.4% (inactive) | 111% | 1.5% (inactive) | 95.6% | -0.6 (inactive) | -2.8e-05 (inactive) | 0.00651 (inactive) | 1.83% (inactive) | 25.1% (inactive)
COC(=O)CSc1nc2nc(C)cc(C)n2n1 | 722 | -4.5% (inactive) | 0.1% (inactive) | 98.6% | -33.5% (inactive) | 108% | -0.552 (inactive) | -1.8e-05 (inactive) | 0.00719 (inactive) | 11.7% (inactive) | 28.1% (inactive)
CCOc1ccc(NC(=O)Cn2nnc(-c3ccccc3F)n2)cc1 | 513 | -2.7% (inactive) | 19% (inactive) | 88.3% | -32.4% (inactive) | 103% | -0.539 (inactive) | 2.1e-05 (inactive) | 0.00657 (inactive) | 9.14% (inactive) | 12.8% (inactive)
O=C(CSc1nc(-c2ccccc2)cs1)NCc1ccco1 | 200 | -1.3% (inactive) | 0.4% (inactive) | 54.4% | -32.4% (inactive) | 106% | -0.511 (inactive) | -3.4e-05 (inactive) | 0.00584 (inactive) | -27.5% (inactive) | -55.9% (inactive)
CCOc1ccc(NC(=O)c2ccc3c(c2)N(Cc2ccc(F)cc2)C(=O)CS3=O)cc1 (stereo not drawn) | 659 | 0% (inactive) | -4.8% (inactive) | 105% | -25.6% (inactive) | 113% | -0.551 (inactive) | -2.5e-05 (inactive) | 0.00664 (inactive) | 5.6% (inactive) | -7.02% (inactive)
